According to PubChem BioAssay:
Values without a mark were called inactive. For some assays here: Results with a measured potency or affinity are listed apart. Active and inactive are the calls of the source. Unless noted, the rule behind the calls is not given here.

Columns and labels:
[1] = antimalarial activity against Dd2 strain (AID 2302;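 active = growth inhibition above 50% at the single 2 µM test dose, taken to imply half-maximal potency below 2 µM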;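 note: 0% = DMSO untreated growth and 100% = chloroquine plus artemisinin killed control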); details: P. falciparum Dd2 in RBCs, LDH growth readout, 72 h; at 2 µM; stronger effect = higher value
[2] = human hepatoma cell viability loss – ATP luminescence, cytotoxicity control for P. falciparum antimalarial project, primary screen (AID 2303;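 active = inhibition above 50%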;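 note: 0% = DMSO wells and 100% = digitonin-killed cells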); details: HepG2 viability, 24-48 h, at 10 µM, stronger effect = higher value
[3] = target: L-lactate dehydrogenase (Plasmodium falciparum (isolate CDC / Honduras)) (UniProt Q27743); test: PfLDH activity inhibition – cell lysate, 3D7 strain, counter-screen for P. falciparum growth inhibition project (AID 2304);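 note: 0% = vehicle and 100% = reference inhibitor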; details: P. falciparum 3D7 crude extract, LDH APAD/NBT absorbance; at 2 µM; stronger effect = higher value
[4] = inhibition of 3D7 malaria parasite growth – strain 3D7 (AID 2306);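 note: 0% = DMSO wells and 100% = chloroquine plus artemisinin control wells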; details: P. falciparum 3D7 erythrocytic growth, LDH absorbance, 72 h; at 2 µM; stronger effect = higher value
[5] = target: Calcium-dependent protein kinase 1 (Plasmodium falciparum (isolate 3D7)) (UniProt P62344); test: PfCDPK1 kinase inhibitors, biochemical, TCAMS library (AID 1159585; cut-off not given, nearly all actives have IC50 up to about 0.98 µM;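 note: inhibitors leave more ATP so luminescence rises with inhibition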); details: recombinant PfCDPK1, Kinase-Glo ATP depletion luminescence
[6] = target: Plasmodium falciparum protein kinase 6 (PK6, PF3D7_1337100) (UniProt Q8IDW1); test: PfPK6 kinase inhibitors, biochemical, TCAMS library (AID 1159586); details: recombinant PfPK6, Kinase-Glo ATP depletion luminescence
[7] = target: Protein kinase 7 (PK7), Plasmodium falciparum 3D7 (PF3D7_0213400) (UniProt Q7YTF7); test: inhibition of Plasmodium PK7 catalytic activity – biochemical, TCAMS antimalarial set, Kinase-Glo luminescence (AID 1159587); details: recombinant PfPK7, Kinase-Glo ATP depletion luminescence
[8] = target: Calcium-dependent protein kinase 4 (Plasmodium falciparum (isolate 3D7)) (UniProt Q8IBS5); test: PfCDPK4 kinase inhibitors, biochemical, TCAMS library (AID 1159588; cut-off not given, nearly all actives have IC50 up to about 0.91 µM); details: recombinant PfCDPK4, Kinase-Glo ATP depletion luminescence
Sequence of Calcium-dependent protein kinase 4 (Plasmodium falciparum (isolate 3D7)) (Q8IBS5 whole entry, looked up): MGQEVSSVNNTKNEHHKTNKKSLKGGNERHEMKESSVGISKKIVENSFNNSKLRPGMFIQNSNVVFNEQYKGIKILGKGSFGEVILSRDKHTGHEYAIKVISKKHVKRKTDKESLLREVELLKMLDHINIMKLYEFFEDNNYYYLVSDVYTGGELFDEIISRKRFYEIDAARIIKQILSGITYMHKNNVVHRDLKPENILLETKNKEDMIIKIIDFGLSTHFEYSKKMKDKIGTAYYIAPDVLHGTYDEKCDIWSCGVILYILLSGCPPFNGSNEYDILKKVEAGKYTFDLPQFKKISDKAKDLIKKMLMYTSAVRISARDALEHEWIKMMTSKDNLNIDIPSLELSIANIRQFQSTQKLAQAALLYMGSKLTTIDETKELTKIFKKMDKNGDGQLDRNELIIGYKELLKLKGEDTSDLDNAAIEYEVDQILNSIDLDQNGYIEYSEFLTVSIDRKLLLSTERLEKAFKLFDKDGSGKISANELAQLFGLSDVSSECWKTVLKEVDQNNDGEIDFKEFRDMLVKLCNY

Sequence of L-lactate dehydrogenase (Plasmodium falciparum (isolate CDC / Honduras)) (Q27743 whole entry, looked up): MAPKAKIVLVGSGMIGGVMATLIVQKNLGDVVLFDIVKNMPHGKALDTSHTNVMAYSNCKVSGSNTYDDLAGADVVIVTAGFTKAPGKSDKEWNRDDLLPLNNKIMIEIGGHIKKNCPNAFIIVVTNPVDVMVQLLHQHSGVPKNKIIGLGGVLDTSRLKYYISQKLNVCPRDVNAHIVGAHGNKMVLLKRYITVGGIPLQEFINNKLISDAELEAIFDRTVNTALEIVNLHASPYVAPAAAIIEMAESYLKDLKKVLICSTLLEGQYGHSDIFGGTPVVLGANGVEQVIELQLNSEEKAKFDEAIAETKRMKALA
Sequence of Protein kinase 7 (PK7), Plasmodium falciparum 3D7 (PF3D7_0213400) (Q7YTF7 1-343): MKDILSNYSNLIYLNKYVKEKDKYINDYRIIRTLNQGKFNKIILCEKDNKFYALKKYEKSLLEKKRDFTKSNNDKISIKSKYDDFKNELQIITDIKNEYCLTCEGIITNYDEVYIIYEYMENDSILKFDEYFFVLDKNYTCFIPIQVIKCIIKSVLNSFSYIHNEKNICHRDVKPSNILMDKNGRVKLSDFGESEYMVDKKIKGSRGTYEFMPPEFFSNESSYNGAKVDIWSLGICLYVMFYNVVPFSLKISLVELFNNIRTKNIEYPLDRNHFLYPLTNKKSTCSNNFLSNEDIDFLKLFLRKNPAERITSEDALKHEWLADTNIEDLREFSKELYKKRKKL
Sequence of Plasmodium falciparum protein kinase 6 (PK6, PF3D7_1337100) (Q8IDW1 1-305): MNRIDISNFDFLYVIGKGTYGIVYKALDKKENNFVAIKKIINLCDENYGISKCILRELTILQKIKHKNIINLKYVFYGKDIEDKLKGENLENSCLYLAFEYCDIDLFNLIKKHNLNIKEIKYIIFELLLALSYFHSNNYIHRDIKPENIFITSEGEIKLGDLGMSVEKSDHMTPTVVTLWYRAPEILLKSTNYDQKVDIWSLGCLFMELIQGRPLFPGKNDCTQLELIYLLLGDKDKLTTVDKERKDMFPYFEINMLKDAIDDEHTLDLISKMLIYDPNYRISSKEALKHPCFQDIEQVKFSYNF
Sequence of Calcium-dependent protein kinase 1 (Plasmodium falciparum (isolate 3D7)) (P62344 whole entry, looked up): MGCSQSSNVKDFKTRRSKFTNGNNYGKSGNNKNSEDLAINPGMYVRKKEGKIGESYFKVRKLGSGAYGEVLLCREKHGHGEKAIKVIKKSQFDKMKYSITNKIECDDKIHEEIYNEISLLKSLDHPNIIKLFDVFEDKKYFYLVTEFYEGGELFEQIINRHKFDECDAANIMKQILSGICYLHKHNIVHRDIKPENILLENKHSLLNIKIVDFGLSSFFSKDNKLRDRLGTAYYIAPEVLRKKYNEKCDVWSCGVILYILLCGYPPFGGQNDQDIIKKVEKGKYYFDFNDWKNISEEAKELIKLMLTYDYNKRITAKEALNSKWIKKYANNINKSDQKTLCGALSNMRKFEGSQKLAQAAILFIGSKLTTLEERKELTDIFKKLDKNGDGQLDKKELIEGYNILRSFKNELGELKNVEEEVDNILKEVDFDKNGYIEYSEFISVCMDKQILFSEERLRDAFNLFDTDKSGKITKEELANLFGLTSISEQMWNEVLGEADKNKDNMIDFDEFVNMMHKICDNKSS

Structure (SMILES) | growth inhibition [1] | inhibition [2] | inhibition [3] | growth inhibition [4] | outcome [5] | outcome [6] | outcome [7] | outcome [8]
O=C1[C@H]2C(c3ccc(Cl)c(Cl)c3)N3CC(OCc4ccccc4)CC3(C(=O)O)[C@H]2C(=O)N1c1ccc(Br)cc1 (stereo not given in full) | 86% (active) | 14% | 2% | 104% (active) | inactive | inactive | inactive | inactive
CC(C)Sc1nc2c(c(=O)n1Cc1ccco1)C1(CCCCC1)Cc1ccccc1-2 | 99% (active) | 10% | 0% | 100% (active) | inactive | inactive | inactive | inactive
CCC(C)c1ccc(NC(=O)C(C)c2ccc([N+](=O)[O-])cc2)cc1 (stereo not given) | 100% (active) | 14% | -3% | 101% (active) | inactive | inactive | inactive | inactive
CCCNCc1ccc(-c2ccc(CN(C(=O)c3nn(-c4ccccc4)nc3C)C3CC3)cc2)nc1 | -3% | 23% | -2% | 101% (active) | inactive | inactive | inactive | inactive
FC(F)(F)c1ccc2nc(-c3cccc(-c4cccc(CNCc5cnn(-c6ccccc6)n5)c4)c3)[nH]c2c1 | 28% | 6% | -5% | 100% (active) | inactive | inactive | inactive | inactive
CC(NC(=O)c1ccc(O)c(-c2ccc(Cl)c(Cl)c2)c1)C(=O)NC1CCCCC1 (stereo not given) | 82% (active) | -5% | -2% | 96% (active) | inactive | inactive | inactive | inactive
C[C@@H](NC(=O)c1nn(-c2ccc(Cl)cc2)c(=O)c2ccccc12)C(C)(C)C | 20% | 7% | -2% | 95% (active) | inactive | inactive | inactive | inactive
O=C(CSc1nc2ccc([N+](=O)[O-])cc2s1)Nc1ccccc1-c1ccccc1 | 49% | -1% | 0% | 80% (active) | inactive | inactive | inactive | inactive
Nc1cc2c(C3CCN(CC4CCN(C(=O)/C=C/c5ccc(Cl)c(Cl)c5)CC4)CC3)c[nH]c2cn1 | 94% (active) | 0% | -3% | 101% (active) | inactive | inactive | inactive | inactive
CC(=O)CCc1ccc(OCCN(Cc2ccccc2C(F)(F)F)c2ccc(C#N)c(C(F)(F)F)c2)cc1 | 87% (active) | 14% | 0% | 100% (active) | inactive | inactive | inactive | inactive
CCCC(=O)Nc1ccc(OCCCCN(Cc2ccccc2C(F)(F)F)c2ccc(C(F)(F)F)c(C#N)c2)cc1 | 94% (active) | 6% | 0% | 94% (active) | inactive | inactive | inactive | inactive
CCc1ccc(NC(=O)c2ccc(CN3CCCN(Cc4cccc(O)c4)CC3)cc2)cc1 | 55% (active) | 51% (active) | 0% | 100% (active) | inactive | inactive | inactive | inactive
O=C(/C=C/c1ccc(Cl)c(Cl)c1)NCCCCCN1CCC(NC(=O)NC2CCCCC2)CC1 | 44% | 22% | -1% | 96% (active) | inactive | inactive | inactive | inactive
O=c1cc(NCCCNCc2cccc(OC(F)(F)F)c2)[nH]c2ccccc12 | 72% (active) | -4% | -1% | 97% (active) | inactive | inactive | inactive | inactive
O=C(NCc1ccc(F)cc1)c1ccc(N2CCN(c3ccncc3)CC2)cn1 | 81% (active) | 7% | -2% | 98% (active) | inactive | inactive | inactive | inactive
CN1CCC(N2CCN(Cc3ccc(-c4cccc(-c5nc6ccc(F)cc6[nH]5)c4)cc3)CC2)CC1 | 99% (active) | 67% (active) | -1% | 101% (active) | inactive | inactive | inactive | inactive
FC(F)(F)c1ccc2nc(-c3cccc(-c4ccc(CNCc5cnn(-c6ccccc6)n5)cc4)c3)[nH]c2c1 | 67% (active) | 14% | -4% | 101% (active) | inactive | inactive | inactive | inactive
O=C(Nc1cccc(-c2ccc(CN3CCCC3)cc2)c1)c1ccc(F)cc1 | 9% | 23% | 4% | 92% (active) | inactive | inactive | inactive | inactive
O=C(NCCc1ccccc1)N(Cc1ccccc1-c1cccc(CNC2CCCC2)c1)C1CCN(Cc2ccccc2)CC1 | 87% (active) | 31% | 5% | 95% (active) | inactive | inactive | inactive | inactive
Cc1cc(N[C@@H](Cc2ccccc2)C(=O)Nc2ccccc2)nc(NCC2CCCCC2)n1 | 55% (active) | 12% | 1% | 98% (active) | inactive | inactive | inactive | inactive

Structure (SMILES) | growth inhibition [1] | inhibition [2] | inhibition [3] | growth inhibition [4] | outcome [5] | outcome [6] | outcome [7] | outcome [8]
Cc1cc(N(C)C)nc(Nc2ccc(NC(=O)c3ccccc3Cl)cc2)n1 | 31% | 3% | -2% | 88% (active) | inactive | inactive | inactive | inactive
O=C(Nc1cccc(-c2cccc(-c3nc4ccccc4[nH]3)c2)c1)c1csnn1 | 27% | 31% | 5% | 90% (active) | inactive | inactive | inactive | inactive
CC(C)Cn1c(N)cc(=O)n(C)c1=O | 0% | 3% | 3% | 100% (active) | inactive | inactive | inactive | inactive
COc1ccc2nc(C)cc(N/N=C/C=C/c3ccccc3)c2c1 | 100% (active) | 27% | 0% | 100% (active) | inactive | inactive | inactive | inactive
CCOc1ccc(-c2n[nH]c(C(F)(F)F)c2-c2ccccc2OC)c(O)c1 | 12% | 22% | -5% | 86% (active) | inactive | inactive | inactive | inactive
CCOc1cc(C(C)C)ccc1C1CCN(CCCCNC(=O)c2ccc(NC(=O)c3ccc(Cl)cc3)cc2)CC1 | 98% (active) | 32% | 2% | 101% (active) | inactive | inactive | inactive | inactive
N#Cc1ccc(N[C@@H](CC2CCCCC2)C(=O)NCc2cc(Cl)cc(Cl)c2)c2ccccc12 | 88% (active) | 34% | 0% | 94% (active) | inactive | inactive | inactive | inactive
O=C(NCC1CC1)C1CCN(C(c2ccccc2)c2nc3ccccc3s2)CC1 (stereo not given) | 49% | -3% | 8% | 92% (active) | inactive | inactive | inactive | inactive
Cc1ccc(Nc2nc(C)cc(NCc3ccc(-n4ccnc4)cc3)n2)cc1 | 100% (active) | 33% | 1% | 101% (active) | inactive | inactive | inactive | inactive
COc1ccc(-n2cc(C(=O)c3cc(Br)ccc3O)cc(C#N)c2=O)cc1Cl | 23% | 29% | -5% | 99% (active) | inactive | inactive | inactive | inactive
O=C(Nc1cccc(CN2CCCN(Cc3ccc(O)cc3)CC2)c1)c1ccc2ccccc2c1 | 78% (active) | 20% | 1% | 101% (active) | inactive | inactive | inactive | inactive
Cc1oc(-c2ccc(Cl)cc2)cc1C(=O)NCCC1CCN(CCCCCNC(=O)/C=C/c2ccc(Cl)c(Cl)c2)CC1 | 88% (active) | 100% (active) | -4% | 100% (active) | inactive | inactive | inactive | inactive
Cc1cccc(CN2CCC(CNC(=O)c3cc4c(-c5ccccc5F)nn(C)c4s3)CC2)c1 | 15% | 18% | -4% | 85% (active) | inactive | inactive | inactive | inactive
O=C(Cc1cccc(Cl)c1)Nc1cccc(-c2c[nH]c3nc(Nc4cccc(OCc5ccccc5)c4)ncc23)c1 | 56% (active) | -1% | -1% | 100% (active) | inactive | inactive | inactive | inactive
Cc1cccc2[nH]c(-c3ccc(-c4ccc(NC(=O)CN5CCN(C)CC5)cc4)s3)nc12 | 86% (active) | 56% (active) | -9% | 95% (active) | inactive | inactive | inactive | inactive
CCc1c(CCNCC/C=C/CCNCCc2ccc(OC)c(OC)c2CC)ccc(OC)c1OC | 7% | 41% | 3% | 100% (active) | inactive | inactive | inactive | inactive
CN1CCC(NCc2ccc(-c3ccc(S(=O)(=O)NCc4ccccc4)c(F)c3)cc2)CC1 | 89% (active) | 53% (active) | -3% | 99% (active) | inactive | inactive | inactive | inactive
Nc1ncc(-c2ccc3nccc(-c4ccncc4)c3c2)cc1S(=O)(=O)N1CCCCC1 | 100% (active) | 25% | 3% | 100% (active) | inactive | inactive | inactive | inactive
O=C(NCCCCN1CCC(c2ccc(Br)cc2)CC1)c1ccc(NC(=O)c2ccc(Cl)cc2)cc1 | 86% (active) | 17% | 0% | 100% (active) | inactive | inactive | inactive | inactive
COc1cc(Nc2ncnc3cc(OC)c(OC)cc23)cc([N+](=O)[O-])c1 | 6% | 8% | 8% | 97% (active) | inactive | inactive | inactive | inactive
